Measured values reported in PubChem BioAssay (EPA / NIEHS).
Active and inactive are the calls of the source. How the source made its calls: active means hit-call score of the fitted dose curve at least 0.9, where 1 is the maximum; inactive means score below 0.9.

What was measured:
Settings in all cases: mRNA level, 48 h; actives raise or lower the signal
[1] = read-out: Heat shock 70 kDa protein 1 (HSPA1A), gene 3303; test: LTEA_HepaRG_HSPA1A: Life Technologies and Expression Analysis (LTEA) Assay for Heat shock 70 kDa protein 1 (HSPA1A) using HepaRG (AID 2283502)
Method in brief: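 Cells were plated and cultured for 48 h, then switched to serum-free induction medium. Chemicals were added at eight half-log concentrations up to 100 uM for 48 h. RNA was then isolated and HSPA1A measured by qRT-PCR with bidirectional curve fitting against DMSO.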

[2] = read-out: 3-Hydroxy-3-Methylglutaryl-CoA Synthase 2 (HMGCS2), HMGCS2 (gene 3158); test: LTEA_HepaRG_HMGCS2: Life Technologies and Expression Analysis (LTEA) Assay for 3-Hydroxy-3-Methylglutaryl-CoA Synthase 2 (HMGCS2) using HepaRG (AID 2283504)
Method in brief: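 Expression of HMGCS2 in human HepaRG liver cells is measured by qRT-PCR 48 h after dosing (highest 100 uM, half-log series, 0.5% DMSO). Values come from bidirectional concentration-response fitting with DMSO as baseline.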

HGF (gene 3082) = test: LTEA_HepaRG_HGF: Life Technologies and Expression Analysis (LTEA) Assay for Hepatocyte Growth Facto (HGF) using HepaRG (AID 2283505)
Method in brief: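 Gain or loss of HGF mRNA in human HepaRG liver cells after 48 h chemical exposure; eight concentrations up to 100 uM with 0.5% DMSO vehicle, quantified by TaqMan qRT-PCR.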

[3] = read-out: Insulin Like Growth Factor 1 (IGF1), IGF1 (gene 3479); test: LTEA_HepaRG_IGF1: Life Technologies and Expression Analysis (LTEA) Assay for Insulin Like Growth Factor 1 (IGF1) using HepaRG (AID 2283506)
Method in brief: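 Cells are thawed, plated and cultured 48 h, then exposed in duplicate to chemical (highest 100 uM, half-log steps, 0.5% DMSO) for another 48 h. Total RNA is analysed by Fluidigm qRT-PCR for IGF1 expression relative to vehicle.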

[4] = read-out: Intercellular Adhesion Molecule 1 (ICAM1), ICAM1 (gene 3383); test: LTEA_HepaRG_ICAM1: Life Technologies and Expression Analysis (LTEA) Assay for Intercellular Adhesion Molecule 1 (ICAM1) using HepaRG (AID 2283507)
Method in brief: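 Gain or loss of transcript in HepaRG hepatic cells is quantified by qRT-PCR after 48 h chemical exposure (up to 100 uM, half-log steps), with DMSO as baseline.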

[5] = read-out: Insulin-like growth factor-binding protein 1 (IGFBP1), IGFBP1 (gene 3484); test: LTEA_HepaRG_IGFBP1: Life Technologies and Expression Analysis (LTEA) Assay for Insulin-like growth factor-binding protein 1 (IGFBP1) using HepaRG (AID 2283508)
Method in brief: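 mRNA induction or loss was quantified by qRT-PCR after 48 h chemical exposure of human HepaRG cells, with 0.5% DMSO as vehicle and baseline. Concentration-response over eight points up to 100 uM.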

[6] = read-out: Interleukin 6 (IL6), IL6 (gene 3569); test: LTEA_HepaRG_IL6: Life Technologies and Expression Analysis (LTEA) Assay for Interleukin 6 (IL6) using HepaRG (AID 2283509)
Method in brief: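 qRT-PCR read-out of IL6 transcript, normalized to three housekeeping genes, after 48 h chemical exposure of HepaRG cells; 8-point half-log series, top 100 uM, 0.5% DMSO vehicle. Bidirectional curve fitting against DMSO baseline.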

[7] = read-out: Interleukin 6 Receptor (IL6R), IL6R (gene 3570); test: LTEA_HepaRG_IL6R: Life Technologies and Expression Analysis (LTEA) Assay for Interleukin 6 Receptor (IL6R) using HepaRG (AID 2283510)
Method in brief: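 Cells were thawed, plated and cultured 48 h, then medium was changed to serum-free induction medium. Chemicals were added in duplicate (100 uM top, half-log steps, 0.5% DMSO) for 48 h. Lysates were analyzed by qRT-PCR for IL6R expression.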

[8] = read-out: Potassium channel subfamily K member 1 (KCNK1), KCNK1 (gene 3775); test: LTEA_HepaRG_KCNK1: Life Technologies and Expression Analysis (LTEA) Assay for Potassium channel subfamily K member 1 (KCNK1) using HepaRG (AID 2283511)
Method in brief: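 HepaRG, 48 h exposure, 8-pt half-log series top 100 uM, 0.5% DMSO vehicle, duplicates. Readout: KCNK1 transcript by qRT-PCR (Fluidigm array), housekeeping-normalized; bidirectional curve fit relative to DMSO baseline.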

[9] = read-out: Keratin 19 (KRT19), KRT19 (gene 3880); test: LTEA_HepaRG_KRT19: Life Technologies and Expression Analysis (LTEA) Assay for Keratin 19 (KRT19) using HepaRG (AID 2283512)
Method in brief: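 Gene-expression endpoint in the human liver line HepaRG after 48 h exposure to up to 100 uM test chemical with 0.5% DMSO vehicle; KRT19 mRNA by qRT-PCR, analyzed bidirectionally versus DMSO.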

[10] = read-out: JUN Transcription Factor, JUN (gene 3725); test: LTEA_HepaRG_JUN: Life Technologies and Expression Analysis (LTEA) Assay for JUN Transcription Factor using HepaRG (AID 2283513)
Method in brief: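 Read-out is JUN transcript level by TaqMan qRT-PCR, normalized to ACTB, GAPDH and POLR2A, after 48 h chemical treatment of HepaRG cells. Concentration-response spanned eight half-log points up to 100 uM in 0.5% DMSO.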

[11] = read-out: Lipase C (LIPC), LIPC (gene 3990); test: LTEA_HepaRG_LIPC: Life Technologies and Expression Analysis (LTEA) Assay for Lipase C (LIPC) using HepaRG (AID 2283514)
Method in brief: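 HepaRG, 48 h exposure, 8-pt half-log series from 100 uM in 0.5% DMSO, duplicates. Readout: LIPC mRNA by Fluidigm qRT-PCR, housekeeping-normalized (ACTB/GAPDH/POLR2A). Gain or loss fitted bidirectionally against DMSO baseline.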

[12] = read-out: Lipoprotein lipase (LPL), LPL (gene 4023); test: LTEA_HepaRG_LPL: Life Technologies and Expression Analysis (LTEA) Assay for Lipoprotein lipase (LPL) using HepaRG (AID 2283515)
Method in brief: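 HepaRG, 48 h exposure, 8-pt half-log dilutions from 100 uM, 0.5% DMSO vehicle, duplicates; qRT-PCR (Fluidigm array) of LPL mRNA vs housekeeping genes; bidirectional curve fit relative to DMSO baseline.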

[13] = read-out: MicroRNA 122 (MIR122), gene 406906; test: LTEA_HepaRG_MIR122: Life Technologies and Expression Analysis (LTEA) Assay for MicroRNA 122 (MIR122) using HepaRG (AID 2283516); further: the transcript read is the microRNA miR-122
Method in brief: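 Human liver HepaRG cultures receive test chemicals for 48 h at eight half-log concentrations from 100 uM. Expression is quantified by qRT-PCR with ACTB/GAPDH/POLR2A normalization and fitted bidirectionally against 0.5% DMSO.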

[14] = read-out: matrix metalloproteinase-10 (MMP10), MMP10 (gene 4319); test: LTEA_HepaRG_MMP10: Life Technologies and Expression Analysis (LTEA) Assay for matrix metalloproteinase-10 (MMP10) using HepaRG (AID 2283517)
Method in brief: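 Transcript levels come from Fluidigm qRT-PCR normalized to three housekeeping genes, with curves fitted bidirectionally against 0.5% DMSO. Human HepaRG cells were dosed for 48 hours at concentrations up to 100 uM.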

MYC, MYC (gene 4609) = test: LTEA_HepaRG_MYC: Life Technologies and Expression Analysis (LTEA) Assay for MYC using HepaRG (AID 2283518)
Method in brief: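 Cells are thawed, plated and cultured 48 h, then treated for 48 h with test chemicals (eight half-log concentrations from 100 uM, 0.5% DMSO vehicle). RNA is isolated and MYC expression quantified by qRT-PCR against three housekeeping genes.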

[15] = read-out: matrix metalloproteinase-3 (MMP3), MMP3 (gene 4314); test: LTEA_HepaRG_MMP3: Life Technologies and Expression Analysis (LTEA) Assay for matrix metalloproteinase-3 (MMP3) using HepaRG (AID 2283519)
Method in brief: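 qRT-PCR read-out of MMP3 mRNA (normalised to three housekeeping genes) in HepaRG liver cells after 48 h chemical exposure; 8-point half-log series, top 100 uM, 0.5% DMSO vehicle. Bidirectional curve fitting against DMSO baseline.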

[16] = read-out: Paternally Expressed 10 (PEG10), PEG10 (gene 23089); test: LTEA_HepaRG_PEG10: Life Technologies and Expression Analysis (LTEA) Assay for Paternally Expressed 10 (PEG10) using HepaRG (AID 2283520)
Method in brief: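 Human HepaRG cultures are dosed for 48 h across an eight-point half-log series starting at 100 uM, with 0.5% DMSO as vehicle and baseline. Gain or loss of PEG10 transcript is measured by qRT-PCR and fitted in both directions.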

[17] = read-out: Nuclear factor NF-kappa-B p105 subunit (Homo sapiens) (UniProt P19838); test: LTEA_HepaRG_NFKB1: Life Technologies and Expression Analysis (LTEA) Assay for Nuclear Factor Kappa B Subunit 1 (NFKB1) using HepaRG (AID 2283521);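 further: differentiated human HepaRG liver cells in serum-free induction medium; TaqMan qRT-PCR transcript normalised to ACTB GAPDH and POLR2A housekeeping genes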
Method in brief: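 NFKB1 transcript was measured by TaqMan qRT-PCR on Fluidigm arrays, normalised to three housekeeping genes and fitted in both directions against 0.5% DMSO. HepaRG cells were dosed in duplicate for 48 h in serum-free induction medium, eight half-log steps from 100 uM.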

[18] = read-out: Protein phosphatase 2A (PPP2R4), PTPA (gene 5524); test: LTEA_HepaRG_PPP2R4: Life Technologies and Expression Analysis (LTEA) Assay for Protein phosphatase 2A (PPP2R4) using HepaRG (AID 2283522)
Method in brief: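 Cells were plated, cultured 48 h, switched to serum-free induction medium, then dosed for 48 h (8 points, max 100 uM, 0.5% DMSO). RNA was isolated and PPP2R4 expression measured by TaqMan qRT-PCR.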

Measured: outcome

Chain of Nuclear factor NF-kappa-B p105 subunit (Homo sapiens) (P19838 whole entry, looked up): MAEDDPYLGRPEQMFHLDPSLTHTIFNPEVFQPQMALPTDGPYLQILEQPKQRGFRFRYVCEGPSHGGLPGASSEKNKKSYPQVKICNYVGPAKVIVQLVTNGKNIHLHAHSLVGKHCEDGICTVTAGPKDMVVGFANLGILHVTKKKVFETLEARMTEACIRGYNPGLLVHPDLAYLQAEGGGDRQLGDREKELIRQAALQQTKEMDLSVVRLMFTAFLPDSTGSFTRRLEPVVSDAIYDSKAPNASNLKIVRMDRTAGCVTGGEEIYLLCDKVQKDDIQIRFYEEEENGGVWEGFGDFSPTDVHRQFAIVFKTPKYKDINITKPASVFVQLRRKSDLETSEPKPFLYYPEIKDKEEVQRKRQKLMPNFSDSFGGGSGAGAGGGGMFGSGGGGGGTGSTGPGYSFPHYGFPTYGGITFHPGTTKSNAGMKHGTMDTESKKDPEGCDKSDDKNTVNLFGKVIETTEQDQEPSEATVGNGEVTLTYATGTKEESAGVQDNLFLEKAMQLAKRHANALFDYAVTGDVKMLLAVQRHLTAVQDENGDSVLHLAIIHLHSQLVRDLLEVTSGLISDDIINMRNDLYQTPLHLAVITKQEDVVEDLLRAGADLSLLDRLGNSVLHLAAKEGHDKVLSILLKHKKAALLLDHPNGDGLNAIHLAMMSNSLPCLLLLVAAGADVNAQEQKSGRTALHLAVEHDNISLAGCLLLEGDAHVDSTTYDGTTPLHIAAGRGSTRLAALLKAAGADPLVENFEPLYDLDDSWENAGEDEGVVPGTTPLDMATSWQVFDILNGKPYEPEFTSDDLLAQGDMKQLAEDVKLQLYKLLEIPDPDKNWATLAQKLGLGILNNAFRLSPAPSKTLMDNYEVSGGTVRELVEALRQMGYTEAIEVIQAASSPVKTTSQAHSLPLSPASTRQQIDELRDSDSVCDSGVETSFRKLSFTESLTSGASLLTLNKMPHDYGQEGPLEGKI

O=C(CCl)c1ccccc1
inactive: all assays above
